These results are taken from PubChem BioAssay AID693 (University of Pittsburgh Molecular Library Screening Center, 2007).

Structures are written as SMILES. The campaign covered roughly 97,000 compounds. About 130 (0.13%) were called active. The sample holds actives, similar compounds and a random draw of the others, so the mix is not that of the screen. Values without a mark were called inactive. No stated cut-off is given here; in the data, active means inhibition above about 34% (passing the limit was not always enough); inactive means the rest.

The target of this test is Serine/threonine-protein kinase PLK1 (Homo sapiens) (UniProt P53350). The experiment in a line: Plk1 polo box domain binding inhibitors, primary screen, biochemical, fluorescence polarization (AID 693). The following applies: Plk1 PBD phosphopeptide binding, active compounds read high,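 tested at about 20 µM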.
Sequence of Serine/threonine-protein kinase PLK1 (Homo sapiens) (P53350 whole entry, looked up, the tested form may be a part): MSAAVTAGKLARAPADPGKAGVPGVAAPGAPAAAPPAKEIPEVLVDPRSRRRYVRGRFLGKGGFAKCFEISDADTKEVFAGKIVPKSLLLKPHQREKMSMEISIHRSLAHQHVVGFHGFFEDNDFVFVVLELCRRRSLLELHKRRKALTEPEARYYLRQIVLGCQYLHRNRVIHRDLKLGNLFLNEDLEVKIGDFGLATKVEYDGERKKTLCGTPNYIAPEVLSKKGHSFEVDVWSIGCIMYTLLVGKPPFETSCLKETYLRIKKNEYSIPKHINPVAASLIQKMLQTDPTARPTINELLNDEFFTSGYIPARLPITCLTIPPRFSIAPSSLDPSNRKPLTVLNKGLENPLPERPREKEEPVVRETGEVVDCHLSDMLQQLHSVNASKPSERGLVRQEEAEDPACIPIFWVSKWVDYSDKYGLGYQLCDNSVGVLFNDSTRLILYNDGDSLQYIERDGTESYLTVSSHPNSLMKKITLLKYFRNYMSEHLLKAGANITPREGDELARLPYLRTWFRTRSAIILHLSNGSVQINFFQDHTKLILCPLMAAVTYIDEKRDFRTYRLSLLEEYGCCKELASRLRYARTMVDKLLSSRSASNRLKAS
`CC1(C)CC(=O)C=C(NCCCNC2CCCCC2)C1`: the inhibition (in general, the relative decrease from the control value, in per cent) was -8.28%.
In the case of `Cn1c(=O)n(C)c2cc(/C=N/NC(=O)c3cccc(Br)c3)ccc21` it was -16.4%; in that of `COC(=O)c1nc2ccccc2s1`, -0.85%.
The result for `N#Cc1ccsc1NC(=O)CN1CCCCC1` reads -12.8%; that for `O=C(CCN1CCc2ccccc2C(O)(c2ccccc2)C1)c1ccc2c(c1)OCCO2` (centres undefined), 16.3%; that for `COc1ccccc1C(=O)Nc1ccc(NC(=O)c2ccco2)c(C)c1`, -21.6%.
In the case of `N#CCSc1nc2ccc(N3CCOCC3)cc2c(=O)n1CCc1ccccc1` it was -3.34%.
On to `COc1cc(/C=N\NC(=O)CNC(=O)c2cccc([N+](=O)[O-])c2)ccc1O`, for which the inhibition was -17.4%.
The result for `CC1(C)CC(=O)C=C(NCCN2CCNCC2)C1` reads -22%; that for `O=C(OCc1cn(-c2ccc(Cl)c(Cl)c2)nn1)c1ccccc1Cl`, 1.36%; that for `CCC1(C)Cc2c(sc3nnn(CC(=O)Nc4ccc(Cl)cc4)c(=O)c23)CO1` (centres undefined), -26.3%.
In the case of `CC(=O)c1ccc(Cc2ncc(C(F)(F)F)cc2Cl)s1` it was 25.2%.
The result for `Cc1nnc(SCC(=O)N/N=C/c2cn(-c3ccccc3)nc2-c2ccc(F)cc2)n1-c1ccccc1` reads -7.66%; that for `Cc1cc2nnc(SCC(=O)N3CCN(c4ccccc4)CC3)n2c(N)n1`, -15.4%; that for `O=[N+]([O-])c1ccc(NCCCN2CCOCC2)c(Cl)c1`, -38.6%.
`CCCn1nnnc1NC(=O)COc1ccc(Cl)cc1C`: the inhibition is 12.8%.
The result for `CCc1ccc2nc3sc(C(=O)Nc4nnc(CC)s4)c(N)c3cc2c1` reads -67.7%.
The result for `COc1ccc(S(=O)(=O)NCc2ccc(C(=O)N(C)Cc3ccco3)cc2)cc1` reads -4.97%; that for `Cc1ccccc1NC(=O)c1ccccc1NS(=O)(=O)c1cccc2cccnc12`, 4.72%.
In the case of `O=C(CSCc1ccc(Cl)cc1)N1CCN(Cc2ccc3c(c2)OCO3)CC1` it was -16.3%.
On to `Cn1c(Cc2cccc3ccccc23)nnc1SCC(=O)N1CCN(c2cccc(Cl)c2)CC1`, for which the inhibition is 23.1%.
The result for `CC(=O)NC1(c2cccc(F)c2)CCN(CC(=O)NC(C)C)CC1` reads 15.8%; that for `CC(=O)Nc1ccccc1OC(=O)N1CCOCC1`, 7.14%; that for `COc1ccc(C(=O)Nc2ccc(CN3CCOCC3)cc2)cc1`, -5.41%.
The result for `Brc1ccc(/C=N/N2CCN(C3c4ccccc4-c4ccccc43)CC2)s1` reads -17.6%; that for `O=C(NCCCN1CCOCC1)c1cnn2c(-c3ccccc3)cc(-c3ccccc3)nc12`, -14.2%.
For `Cn1cnc([N+](=O)[O-])c1Sc1ccccc1`, the inhibition is -10.6%.
Consider `COc1ccc(NC(=O)Cn2c(=O)n(Cc3ccco3)c(=O)c3ccccc32)cc1`, for which the inhibition is 10.4%.
The result for `COc1ccc2c(Cl)c(C(=O)NCc3ccco3)sc2c1` reads -10.8%; that for `CC1CC(C)CN(S(=O)(=O)c2cccc(C(=O)N3C(=O)c4cccc(N)c4C3=O)c2)C1` (centres undefined), 24.3%; that for `Cc1cccc(N(C(=O)c2ccc(CN3CCOCC3)o2)C(C(=O)NC2CCCCC2)c2ccc(F)cc2)c1` (centres undefined), 10.4%.
In the case of `Cc1cc(C)c(S(=O)(=O)c2ccccc2)c(OC(=O)c2c(F)cccc2Cl)n1`, the inhibition was -3.99%.
In the case of `CCC(C)n1c(-c2cc(OC)c(OC)c(OC)c2)nc2nc3ccccc3nc21` (centres undefined) it was 14.5%; in that of `Cc1cccc(CCNS(=O)(=O)c2ccc(S(=O)(=O)NC3CCCC3)cc2)c1`, -16.4%.
The result for `Cc1ccc(S(=O)(=O)Oc2ccc(/C=N/NC(=O)c3c(Cl)cnn3C)cc2)cc1` reads 14.5%; that for `COCCCNCC(=O)Nc1sc(C)c(C)c1C(=O)OC`, -27.8%; that for `CCNc1nc(NC(C)C)nc(OCCOC(=O)c2ccccc2)n1`, -7.64%.
In the case of `CCOC(=O)c1cc2n(c1N)-c1ccccc1C2=O`, the inhibition is 45.1% (active).
In the case of `CN(C)C(CNC(=O)CCCOc1ccccc1)c1ccco1` (centres undefined), the inhibition was -20%.
The result for `Cc1ccc2[nH]c(=O)c(CN(CCCN(C)C)C(=O)Nc3cccc(Cl)c3)cc2c1` reads 3.64%; that for `CC(=O)c1ccc2c(ccc3ccccc32)c1`, -3.5%; that for `Cn1c(Cn2nnc3ccccc32)nnc1SCC(=O)c1ccccc1F`, -16.2%.
The result for `CCC(C)c1ccc(O)c(/C=N/O)c1` (centres undefined) reads 8.06%; that for `COc1ccc(CN(CC(=O)NC2CCCC2)C(=O)CCC(=O)Nc2cc(C)on2)cc1`, 4.15%.
In the case of `COc1ccccc1-c1n[nH]c2c1[C@H](C)CC[C@H]2C(C)C` it was -16.8%; in that of `O=C(N/N=C/c1ccc(O)c(O)c1)C1c2ccccc2Oc2ccccc21`, -30.1%.
On to `CN(C)c1ccnc(Oc2ccc(F)cc2)c1C#N`, for which the inhibition was -3.95%.
The result for `CCOC(=O)CNC(=O)CSc1nc2cccnc2n1CC` reads 7.16%; that for `CCC(=O)c1c[nH]c(C(=O)NCC2CCCO2)c1` (centres undefined), 8.77%.
